Results as given in PubChem BioAssay (NCATS).
Records with an inconclusive call do not appear. Active and inactive are the calls of the source. Calls follow the shape of the dose curve; as a rule, active = well fitted cell-killing curve with a large enough effect; inconclusive = small, poorly fitted or top-dose-only effect, or effect the other way; inactive = flat fitted curve, though single readings scatter.

Columns and labels:
Experiment in all cases: Primary qHTS to identify gynecologic anti-cancer compounds using libraries of approved drugs and bioactive compounds (AID 1345084); also: nearly all actives have a fitted effect of over 55% in size
Conditions in all cases: Gynecologic cancer cell panel viability, ATPlite luminescence, 48 h; series mostly up to 57.5 µM
[1] = tested on: PA-1
Summary of the method: (§1)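 Luminescence from the ATPlite ATP-monitoring reagent indicates viable cell number; lower signal means cytotoxicity. Cells received compound 16 h after seeding and were exposed for 48 h across five concentrations.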

[2] = tested on: SKOV3
Summary of the method: as §1

[3] = tested on: Tov-21-G
Summary of the method: as §1

[4] = tested on: Tov112D
Summary of the method: as §1

Measured: Potency
Potency is read from the fitted curve at half-maximal effect.

CC(=O)OC[C@@]12C(=O)C[C@@H](C)[C@]3(C[C@@H](c4ccoc4)O[C@H]3OC(C)=O)[C@H]1CCC[C@]21CO1
inactive: all assays above

COc1c2c(c(C)c3c1C(=O)OC3)O[C@@]1(C)CC(O)C(C(C)(C)O)[C@](C)(CCC(=O)O)[C@H]1C2 (stereo not given in full)
active: [3] 6.31 µM
inactive: all other assays above

C[C@H](Nc1ncnc2nc[nH]c12)c1cc2ccc(F)cc2nc1-c1ccccn1
inactive: all assays above

CCC(C)C(=O)OC1CC(C)C=C2C=CC(C)C(CCC(O)CC(O)CC(=O)O)C21 (stereo not given)
inactive: all assays above

CC(C)CCC[C@@H](C)[C@H]1CC[C@H]2[C@@H]3CC(=O)[C@H]4C[C@@H](O)CC[C@]4(C)[C@H]3CC[C@]12C
inactive: all assays above

CCC[C@@H]1O[C@@H]2C[C@H]3[C@@H]4CCC5=CC(=O)C=C[C@]5(C)[C@H]4[C@@H](O)C[C@]3(C)[C@]2(C(=O)CO)O1
inactive: all assays above

CCOc1ccc(S(=O)(=O)n2c(C)nc3ccccc32)cc1
inactive: all assays above

Cc1cc(Cl)ccc1COc1ccnn1-c1cc(C(=O)O)ccn1
inactive: all assays above

CCCC(=O)C1CCN(c2ncnc3c2CN(C(=O)c2ccc(-c4ccccc4)cc2)CC3)CC1
inactive: all assays above

CCCC(=O)O[C@@H]1[C@@H]2[C@@H](OC(C)=O)[C@]3(C)C(=O)[C@H]4[C@@H](OC(C)=O)C(C)(C)C[C@H]4[C@]3(C)C(=O)[C@@]2(OC(C)=O)C[C@@H]1C
inactive: all assays above

C=CC1C(OC2OC(CO)C(O)C(O)C2O)OC=C(C(=O)OC)C1CC1CC(=O)CC(CCc2ccc(O)cc2)O1 (stereo not given)
inactive: [1] | [2] | [4]

O=C(NCc1ccccn1)Nc1nnc(-c2ccco2)o1
inactive: all assays above

COc1ncc(Nc2ncc([C@@H](C)N3CCN(S(C)(=O)=O)CC3)cc2-c2nc(C)nc(N)n2)cc1F
inactive: [1] | [4]
active: [2] 0.398 µM

N#CC(c1ccnc(OCc2ccc(CN3CCOCC3)cc2)n1)c1nc2ccccc2s1 (stereo not given)
inactive: [1] | [4]
active: [2] 7.94 µM

C[C@@H]1CCN(C(=O)N2CCCC2)C[C@@H]1N(C)c1ncnc2[nH]ccc12
inactive: [1] | [2] | [4]

CCN(CC)CCN(Cc1ccc(-c2ccc(C(F)(F)F)cc2)cc1)C(=O)Cn1c(SCc2ccc(F)cc2)nc(=O)c2c1CCC2
active: [1] 28.2 µM | [2] 7.94 µM | [4] 35.5 µM

C=C(C)C(=O)OC1C(OC(C)=O)/C(C=O)=C\CC/C(CO)=C/C2OC(=O)C(=C)C21 (stereo not given)
inactive: [1] | [2] | [4]

COC1C(=O)CCC2(CO2)C1(O)C1(C)OC1CC=C(C)C (stereo not given)
inactive: [1] | [2] | [4]
